From PubChem BioAssay (NCI)
This is part of a sample that, as a whole, favours compounds with a hit. Of some 83,000 tested, about 20% had one in any assay.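 Each cell line was grown in a 96-well plate and treated with one concentration of compound for 48 hours. Values below 10 were considered active.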 Values without a mark were called inactive. Activity calls are given as the source filed them.

What follows are molecules tested on SR leukemia (assay: NCI-60 one-dose screen, 48 h (100 = growth as untreated, 0 = no growth, -100 = all killed)). Conditions: 10 µM unless noted.

Row | SMILES | growth
1 | Cc1ccc2c(c1)=C/C(=C\c1cc(-c3ccccc3)oc1O)C(=O)N=2 | 101%
2 | O=C(CSc1nnc(-c2cnccn2)n1-c1ccccc1)c1ccc(Cl)cc1 | 90.8%
3 | CCC(=C(c1ccc(OCCN2CCCCC2)cc1)c1ccc(OCCN2CCCCC2)cc1)c1ccc(Cl)cc1 | -49% (active)
4 | O=C(Nc1ccc(Oc2cccc(Cl)c2)c(Cl)c1)c1cnccn1 | 26.3%
5 | CCCNc1nc2ccccc2c2c1S(=O)(=O)c1ccc(Cl)cc1C2=O | 8.34% (active)
6 | C=CCOC(=O)Nc1cccn([C@H](Cc2ccccc2)C(=O)NCCC(C)C)c1=O | 64.6%
7 | N#Cc1c(-c2ccc(Cl)cc2)nc(NN2C(=O)c3ccccc3C2=O)nc1N1CCOCC1 | 84%
8 | N#Cc1nc(-c2ccc(F)cc2)oc1S(=O)(=O)N1CCCCC1 | 1.55% (active)
9 | COc1ccc2cc1Oc1ccc(cc1)C[C@H]1c3c(cc4c(c3Oc3cc5c(cc3OC)CCN(C)[C@@H]5C2)OCO4)CCN1C | -17.3% (active)
10 | C=C1C(=O)O[C@H]2[C@H]1CC/C(COC(=O)/C=C\C(=O)NCc1ccc(Cn3c(=O)sn(CCI)c3=O)cc1)=C\CC[C@@]1(C)O[C@@H]21 | 2.49% (active)
11 | CCOC(=O)c1c(NC(=O)c2ccc(Cl)cc2)sc2c(CN(C)C)c(O)ccc12 | -8.09% (active)
12 | CSc1nc(N)c(NS(=O)(=O)c2ccc(C(C)=O)cc2)c(=O)[nH]1 | 119%
13 | COc1cc2c(c(OC)c1OC)CCC(c1cccc(C(=O)Nc3cccc(Cl)c3)c1)O2 (configuration not stated) | 30.5%
14 | Cc1nc2sc(C(=O)Nc3cccc4ccccc34)c(N)c2cc1C(O)c1ccccc1 (configuration not stated) | -1.98% (active)
15 | COc1ccc(C(=O)N2c3ccccc3Sc3ccccc32)c(OC)c1 | 22.4%
16 | Cc1nc2sc(C(=O)Nc3ccc(Br)cc3)c(N)c2cc1C(O)c1ccccc1 (configuration not stated) | 14.9%
17 | CNc1nnc2n(-c3ccccc3)c(=O)c3cnn(-c4ccccc4)c3n12 | 65.2%
18 | [O-]/[N+](=C\c1ccc(-n2cc(Cc3ccccc3Cc3cn(-c4ccc(/C=[N+](/[O-])c5ccccc5)cc4)nn3)nn2)cc1)c1ccccc1 | 95%
19 | COc1ccc(/C=N\Nc2nc(SCCC(C)C)nc(-c3ccc(OC)cc3)c2C#N)cc1 | 4.53% (active)
20 | COC1/C=C/OC2(C)Oc3c(C)c(O)c4c(O)c(c(/C=N/Nc5ccc([N+](=O)[O-])cc5[N+](=O)[O-])c(O)c4c3C2=O)NC(=O)C(C)=C/C=C/C(C)C(O)C(C)C(O)C(C)C(OC(C)=O)C1C (configuration not stated) | 7.02% (active)
21 | COc1cc(OC)c(NC(=O)c2cc3ccccc3cc2O)cc1Cl | 82.6%
22 | CC(C)(C)[Si](C)(C)OC1[C@@H](CNC(=O)NC(=O)NC(N)=O)O[C@@H](n2cnc3c(NC(=O)Nc4ccccc4)ncnc32)[C@H]1O[Si](C)(C)C(C)(C)C (some centres not stated) | 40.8%
23 | COc1ccc(C/C(C)=C(\c2ccc(Cl)cc2)c2ccc(OCCN3CCCCC3)cc2)cc1 | 80.6%
24 | Cc1ccc(C(=O)c2ccc(CC(=O)N/N=C/c3ccccc3O)n2C)cc1 | 56.2%
25 | CCO/C=N/C1=C(C#N)C(c2ccc(Cl)cc2)c2sc3c(F)cccc3c2O1 (configuration not stated) | 36.8%
26 | CCCCNC(=O)Oc1ccc(/C(=C(/C)Cc2ccc(OC)cc2)c2ccc(OCCN(CC)CC)cc2)cc1 | 16.7%
27 | COc1cc2oc(-c3cccc(NC(=O)c4ccccc4)c3)cc(=O)c2c(OC)c1OC | 31.6%

What follows are molecules tested on OVCAR-8 ovarian in the same assay as above. Conditions: 10 µM unless noted.

Row | SMILES | growth
28 | CN1C(=O)/C(=C\c2nc([P+](c3ccccc3)(c3ccccc3)c3ccccc3)c(N3CCOCC3)o2)SC1=S | 96.4%
29 | COc1ccc2c(c1)c(-c1nc(-c3c[nH]c4ccncc34)cs1)cn2C | -52.2% (active)
30 | COc1ccc(C(=O)c2cc3c(N)c(C(=O)Nc4ccc(C)cc4)sc3nc2C)cc1 | 22%
31 | COc1cc2nc3cc([N+](=O)[O-])ccc3c(NCCNCC(C)O)c2cc1OC (configuration not stated) | -8.18% (active)
32 | Cc1sc2nc(NCCc3c[nH]c4ccc(Cl)cc34)[nH]c(=O)c2c1C | 38.5%
33 | CC/C(=C(/c1ccc(Cl)cc1)c1ccc(OCCN(C)C)cc1)c1ccc(Cl)cc1 | 75.1%
34 | CNC(=O)c1[nH]cc(-c2ccc(OC)cc2)c1-c1cc(OC)c2c(c1OC)OCO2 | 98.7%
35 | C=CCc1c(O)c(C(=O)/C=C/c2ccccc2)c(OC)c2ccoc12 | 29.6%
36 | COc1ccc(-c2cc(-c3ccc(Cl)cc3)c(C#N)c(=O)n2Cc2ccc(C(=O)Nc3ccccc3N)cc2)cc1 | 92.8%
37 | COc1ccc(/C=C/C(=O)c2cccc(OCCCCOc3cccc(C(=O)/C=C/c4ccc(OC)c(OC)c4)c3)c2)cc1OC | 68.3%
38 | CCOC(=O)c1ccc(NC(=O)c2nc(-c3cc(OC)c(OC)c(OC)c3)n(-c3ccc(Cl)cc3)n2)cc1 | 91.5%
39 | Cc1ccc(CNc2ccc3nc(CCC4CCCCC4)[nH]c3c2)cc1 | 56.4%
40 | CC(=O)c1c(C)nc(SCC(=O)Nc2cccc(O)c2)n1-c1ccc(Cl)cc1 | 99.8%
41 | Cc1ccc2c(c1)=C/C(=C\c1cc(-c3ccccc3)oc1O)C(=O)N=2 | 104%
42 | O=C(CSc1nnc(-c2cnccn2)n1-c1ccccc1)c1ccc(Cl)cc1 | 100%
43 | CCC(=C(c1ccc(OCCN2CCCCC2)cc1)c1ccc(OCCN2CCCCC2)cc1)c1ccc(Cl)cc1 | -75.4% (active)
44 | O=C(Nc1ccc(Oc2cccc(Cl)c2)c(Cl)c1)c1cnccn1 | 28%
45 | CCCNc1nc2ccccc2c2c1S(=O)(=O)c1ccc(Cl)cc1C2=O | 3.78% (active)
46 | C=CCOC(=O)Nc1cccn([C@H](Cc2ccccc2)C(=O)NCCC(C)C)c1=O | 102%
47 | N#Cc1c(-c2ccc(Cl)cc2)nc(NN2C(=O)c3ccccc3C2=O)nc1N1CCOCC1 | 102%

Row | SMILES | growth
48 | N#Cc1nc(-c2ccc(F)cc2)oc1S(=O)(=O)N1CCCCC1 | 58.3%
49 | COc1ccc2cc1Oc1ccc(cc1)C[C@H]1c3c(cc4c(c3Oc3cc5c(cc3OC)CCN(C)[C@@H]5C2)OCO4)CCN1C | 43.9%
50 | C=C1C(=O)O[C@H]2[C@H]1CC/C(COC(=O)/C=C\C(=O)NCc1ccc(Cn3c(=O)sn(CCI)c3=O)cc1)=C\CC[C@@]1(C)O[C@@H]21 | 58.3%
51 | CCOC(=O)c1c(NC(=O)c2ccc(Cl)cc2)sc2c(CN(C)C)c(O)ccc12 | 47.7%
52 | CSc1nc(N)c(NS(=O)(=O)c2ccc(C(C)=O)cc2)c(=O)[nH]1 | 107%
53 | COc1cc2c(c(OC)c1OC)CCC(c1cccc(C(=O)Nc3cccc(Cl)c3)c1)O2 (configuration not stated) | 75.1%
54 | Cc1nc2sc(C(=O)Nc3cccc4ccccc34)c(N)c2cc1C(O)c1ccccc1 (configuration not stated) | 5.13% (active)
55 | COc1ccc(C(=O)N2c3ccccc3Sc3ccccc32)c(OC)c1 | 27.9%
56 | Cc1nc2sc(C(=O)Nc3ccc(Br)cc3)c(N)c2cc1C(O)c1ccccc1 (configuration not stated) | 75.2%
57 | CNc1nnc2n(-c3ccccc3)c(=O)c3cnn(-c4ccccc4)c3n12 | 95.7%
58 | [O-]/[N+](=C\c1ccc(-n2cc(Cc3ccccc3Cc3cn(-c4ccc(/C=[N+](/[O-])c5ccccc5)cc4)nn3)nn2)cc1)c1ccccc1 | 103%
59 | COc1ccc(/C=N\Nc2nc(SCCC(C)C)nc(-c3ccc(OC)cc3)c2C#N)cc1 | 39.5%
60 | COC1/C=C/OC2(C)Oc3c(C)c(O)c4c(O)c(c(/C=N/Nc5ccc([N+](=O)[O-])cc5[N+](=O)[O-])c(O)c4c3C2=O)NC(=O)C(C)=C/C=C/C(C)C(O)C(C)C(O)C(C)C(OC(C)=O)C1C (configuration not stated) | 27.3%
61 | COc1cc(OC)c(NC(=O)c2cc3ccccc3cc2O)cc1Cl | 41.5%
62 | CC(C)(C)[Si](C)(C)OC1[C@@H](CNC(=O)NC(=O)NC(N)=O)O[C@@H](n2cnc3c(NC(=O)Nc4ccccc4)ncnc32)[C@H]1O[Si](C)(C)C(C)(C)C (some centres not stated) | 23%
63 | COc1ccc(C/C(C)=C(\c2ccc(Cl)cc2)c2ccc(OCCN3CCCCC3)cc2)cc1 | 94.9%
64 | Cc1ccc(C(=O)c2ccc(CC(=O)N/N=C/c3ccccc3O)n2C)cc1 | 79%
65 | CCO/C=N/C1=C(C#N)C(c2ccc(Cl)cc2)c2sc3c(F)cccc3c2O1 (configuration not stated) | 77.8%
66 | CCCCNC(=O)Oc1ccc(/C(=C(/C)Cc2ccc(OC)cc2)c2ccc(OCCN(CC)CC)cc2)cc1 | 86.9%
67 | COc1cc2oc(-c3cccc(NC(=O)c4ccccc4)c3)cc(=O)c2c(OC)c1OC | 61%
